Screening results as filed in PubChem.
Most compounds without a hit are left out; they make up all but 19% or so of the library.
IL-1B inflam inh: inhibitors of inflammasome signaling (IL-1 beta secretion). THP-1 LPS/ATP IL-1B secretion, AlphaLISA, 16 h; hits give low values. activity change, % at 57.5 µM. 360,000 compounds, 4.7% hits. AID 743279; in the data active means activity change below about -50%; inconclusive means mostly about -30% to -49%
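THP-1 cells pretreated 1 hr with compounds (up to 57.5 uM final), then stimulated with LPS (250 ng/mL final) plus ATP (1.25 mM final); secreted IL-1B measured by AlphaLISA after 16 hr, decreased signal indicating inhibition.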
uPA surface inh: cell surface uPA generation inhibition. cell surface uPA generation assay, qHTS. Potency, µM (titrated, usually from 38.3 µM), inactives show at the highest dose activity change, negative = inhibition, actives largely listed as inhibitors. AID 540303. 330,000 compounds, 0.31% hits; active means well fitted inhibition curve with a large enough effect; inconclusive means small, poorly fitted or top-dose-only effect; inactive means no such curve, though single readings can be large or run the other way; tested in mouse RAW 264.7 cells; further: potency means the concentration at half of the fitted maximal effect; nearly all actives have a fitted effect of over 55% in size
HT1080NT lethal: kills 2HG-producing HT-1080-NT fibrosarcoma cells. HT-1080-NT fibrosarcoma viability, CellTiter-Glo ATP luminescence, 48 h. Potency, µM (doses to about 46.1 µM), for the others: top-dose activity, negative = less viability, usual class: cytotoxic. 360,000 compounds, 1.6% hits. AID 686970;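 further: NT is the 2HG producing partner of a matched IDH1 knockdown line; potency means the concentration at half of the fitted maximal effect; 0% = DMSO-treated cells and -100% = media-only wells without cells; nearly all actives have a fitted effect of over 55% in size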
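Luminescent CellTiter-Glo readout after 48 hours of compound exposure at 37 degrees C defined viability of HT-1080-NT cells. Activity was normalized to DMSO wells and cell-free media wells; concentration-response curves were fitted and assigned curve classes.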
DT40 TDP1 CPT: DT40-hTDP1 cell growth loss with CPT. chicken DT40 Tdp1-/-;hTDP1 cells + 20 nM CPT, ATP luminescence, 48 h. Potency, µM (series often up to 46.2 µM), inactives show top-dose activity change, negative = growth inhibition, hits mostly inhibitors. 420,000 compounds, 12% hits. AID 686979; further: potency means the concentration at half of the fitted maximal effect; nearly all actives have a fitted effect of over 55% in size
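Cell growth measured by CellTiter-Glo luminescence after a minimum 48 h, 37 C compound exposure with 20 nM CPT in Tdp1-knockout DT40 cells stably expressing hTDP1, seeded 400/well; qHTS titration format.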
HT1080 IDH1KD tx: toxicity to HT-1080 IDH1 knockdown cells (counter line); HT-1080 IDH1 knockdown viability, ATP luminescence, 48 h; Potency, µM (highest dose often 46.1 µM), without a hit: at the top dose activity, negative = toxicity, hits mostly cytotoxic; 360,000 compounds, 2% hits; AID 686971;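 further: potency means the concentration at half of the fitted maximal effect; 0% = DMSO wells and -100% = cell-free medium wells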
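After a 2 h attachment period, IDH1KD HT-1080 cells took pin-transferred compound for 48 h at 37 °C; ATP-based luminescence after 10 min room-temperature reagent incubation reported viability.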
TDP1 cell noCPT: qHTS for Inhibitors of human tyrosyl-DNA phosphodiesterase 1 (TDP1): qHTS in cells in absence of CPT | DT40 Tdp1-/- hTDP1 cells, no CPT, ATP luminescence, 48 h | Potency, µM (series often up to 46.2 µM), for the others: at the top dose activity change, negative = growth inhibition, actives largely listed as inhibitors | 420,000 compounds, 15% hits | AID 686978, 2013; further: potency means the concentration at half of the fitted maximal effect; nearly all actives have a fitted effect of over 55% in size
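Compound effects on proliferation are scored in DT40 Tdp1-/-;hTDP1 cells in the absence of CPT. ATP levels (CellTiter-Glo luminescence) are recorded after a ≥48 hr, 37 °C incubation.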
* = called active by the depositor; i = inactive; ? = inconclusive; · = not tested or not shown; [ ] = another dose, or the depositor's remark. Unless noted, the call rests on the fitted dose curve; in most records, active means well fitted curve in the direction sought with a large enough effect; inconclusive means small, poorly fitted or top-dose-only effect, or another doubt; inactive means no such curve, though single readings can be large; an effect the other way counts as inactive or inconclusive. Unless noted, on the % scale 0 is the no-effect control and ±100 the full control effect.

SMILES	IL-1B inflam inh	uPA surface inh	HT1080NT lethal	DT40 TDP1 CPT	HT1080 IDH1KD tx	TDP1 cell noCPT
NC(=O)C1CCN(C(=O)c2ccc(NS(=O)(=O)/C=C/c3ccccc3)cc2)CC1	11	·	7%	0%	-2%	-23%
COc1cc(CNCCc2c[nH]c3ccccc23)cc(Cl)c1OCC(N)=O	?	-6%	-21%	?	-12%	?
Cc1noc(C)c1-c1cncnc1NCc1cccnc1	·	·	·	2%	·	2%
CCC(Sc1nc2nccnc2c(=O)n1Cc1ccc(OC)cc1)C(=O)NC1CCCCC1 (configuration not stated)	·	·	·	-29%	·	-18%
Cc1cc(C)nc(NC(=O)Nc2ccc(F)cc2F)n1	-24	4%	29%	2%	?	21%
CC(C)(C)OC(=O)N1C[C@H](O)C[C@H]1C(=O)OCC(=O)c1ccc([N+](=O)[O-])cc1	8	1%	3%	16µM*	13%	?
CCc1ccccc1NC(=O)CSc1nc2n[nH]c(C)c2c(=N)n1-c1ccc(OC)cc1	?	-7%	-17%	9.2µM*	-24%	8.2µM*
CCCCc1ccc(NC(=O)CSc2nc(=O)n(CCCN3CCOCC3)c3c2CCC3)cc1	-83*	-8%	?	?	?	?
CC[C@H](C)[C@H]1CNC(=S)N1CC1CCN(CCC(C)C)CC1	-4	·	-3%	-26%	-2%	-24%
Cc1ccc2nc(N/N=C/c3ccco3)cc(C)c2c1	-56*	?	-8%	8.2µM*	-1%	10µM*
Cc1ccc(NC(=O)N2CCN(Cc3nc4ccc(C)cc4o3)CC2)c(Cl)c1	·	·	·	-3%	·	-2%
COc1ccc(C(=O)NC2=NCCS2)cc1S(=O)(=O)N1CCOCC1	11	·	-1%	6%	11%	5%
O=c1[nH]c(CN2CCN(C/C=C/c3ccccc3)CC2)nc2cc(Cl)ccc12	-72*	·	?	?	-27%	21µM*
COc1ccc(-c2nnn(CC(=O)N(Cc3ccc(F)cc3)C(C(=O)NC3CCCC3)c3ccc(F)cc3)n2)cc1 (configuration not stated)	25	-6%	?	21µM*	-3%	?
Cc1nn(C2CCS(=O)(=O)C2)c(C)c1C=O (configuration not stated)	29	2%	10%	?	18%	21µM*
COc1ccc(NC(=O)CNC(=O)Cn2c(C)cc3ccccc3c2=O)cc1OC	3	-8%	-9%	13µM*	0%	21µM*
O=C(CSc1ncn[nH]1)Nc1ccc(Cl)c(Cl)c1	-52*	7%	-14%	1%	-20%	?
O=C(N/N=C/c1cc([N+](=O)[O-])ccc1O)Nc1ccccc1	111	2%	?	?	16µM*	?
O=C1c2ccccc2/C(=C\c2ccc3[nH]ccc3c2)N1c1ccccc1	4	-17%	1%	?	-12%	?
CC(C)(C)NC(=O)C[C@H]1C[C@H](C(=O)N2CCCCC2)[C@@]2(C)c3[nH]c4cc(-c5ccco5)ccc4c3CCN2C1=O	1	-15%	-21%	?	-17%	26µM*
COc1ccc(NC(=O)c2sccc2-n2cccc2)cc1	-10	-3%	-10%	-28%	0%	?
CCCOc1ccc(C2C(=O)N(C3CCCCCC3)CC(=O)N2Cc2ccc(OC)cc2)cc1OC (configuration not stated)	·	·	·	?	·	23µM*
Cc1nc(CN(C)Cc2nc(Cc3ccccc3Cl)no2)cs1	9	-2%	-3%	-17%	-1%	-26%
C=CCn1c(=O)/c(=C/c2ccsc2)s/c1=C(\C#N)C(=O)NCCN1CCOCC1	-29	-9%	0%	-27%	0%	?
CC1=NN(C(=S)Nc2ccccc2)C(c2ccccc2)C1 (configuration not stated)	-6	1%	-7%	-3%	-8%	-11%
SMILES	IL-1B inflam inh	uPA surface inh	HT1080NT lethal	DT40 TDP1 CPT	HT1080 IDH1KD tx	TDP1 cell noCPT
Cc1ccc(S(=O)(=O)N2C[C@H]3C(=O)C[C@@H](c4ccc(Cl)cc4)N(S(=O)(=O)c4ccccc4C)[C@H]3C[C@H]2c2ccccc2)cc1	16	·	3%	-21%	7%	?
O=C(Nc1cccs1)Nc1c(F)c(F)c(F)c(F)c1F	-26	-4%	4%	21µM*	2%	16µM*
COc1ccc(OC)c(CN(CCN2CCOCC2)C(=O)Nc2cccc(Cl)c2)c1	-10	3%	-2%	-23%	-4%	?
CCn1c(-c2ccccc2F)nc2cc(NC(C)=O)cc(C(=O)N(C)Cc3c(C)nc4ccccn34)c21	·	·	·	9%	·	?
COCCn1c(=O)c(-c2cccs2)nc2cnc(Oc3ccc(OC)cc3)nc21	·	·	·	?	·	26µM*
Cc1ccc(/C=C/c2onc(C)c2S(=O)(=O)N2CCC(C(=O)N3CCCCC3)CC2)cc1	?	7%	-6%	?	-5%	?
Cn1c(SCCOc2ccccc2F)nc2ccccc2c1=O	10	-1%	-12%	18µM*	-6%	16µM*
Fc1ccccc1OCCCN1CCOCC1	0	·	-19%[9.24 µM]	-16%	-8%	-10%
COc1ccc(C(NC(=O)C2CCN(CCOc3ccc(Cl)cc3Cl)CC2)c2cccs2)cc1 (configuration not stated)	-21	·	-23%	?	?	16µM*
O=C(CSCc1ccccc1)N/N=C/c1cc2c(cc1Br)OCO2	0	-2%	-25%	-74%	?	18µM*
CC(C)CNCC(=O)N1c2ccccc2Sc2ccccc21	-10	2%	0%	16µM*	-1%	?
COc1ccc(CN2[C@@H](CC(C)=O)c3cc(C(F)(F)F)ccc3S2(=O)=O)cc1	17	0%	8%	16µM*	0%	21µM*
O=C1C(Cc2c[nH]c3ccccc23)NC(=S)N1C1CCCCC1 (configuration not stated)	-24	6%	-22%	-17%	?	-26%
CCCc1nc2ccccc2c(=O)n1/N=C/c1c(C)[nH]n(-c2ccc(C)cc2)c1=O	44	-9%	16µM*	21µM*	18µM*	12µM*
Oc1c(C(c2ccc(Cl)cc2Cl)N2CCCC2)sc2nc(-c3ccco3)nn12 (configuration not stated)	·	·	·	-7%	·	-22%
Cc1ccc(-n2c(-c3ccco3)nc3c(cnn3-c3ccc(C)cc3)c2=O)cc1	15	17%	7%	?	7%	4.1µM*
COCCn1c(=O)c(-c2cccs2)nc2cnc(Oc3ccccc3)nc21	·	·	·	?	·	-30%
